The list is not random: actives were taken first. Their share in the collection is about 19%.
DT40 TDP1 CPT: growth inhibition of DT40 Tdp1-/-;hTDP1 cells with camptothecin (screen for TDP1 inhibitors); chicken DT40 Tdp1-/-;hTDP1 cells + 20 nM CPT, ATP luminescence, 48 h; Potency, µM (top dose mostly 46.2 µM), inactives show at the highest dose activity change, negative = growth inhibition, most hits filed as inhibitors; 12% of 420,000 active; AID 686979; note: potency is the fitted concentration of half-maximal effect; nearly all actives have a fitted effect of over 55% in size
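Chicken DT40 Tdp1-/- cells complemented with human TDP1, 400 cells/well, exposed to compounds plus 20 nM camptothecin for at least 48 h at 37 C; viability read as ATP content by CellTiter-Glo luminescence.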
IL1B secr inh: blocks inflammasome-driven IL-1 beta release | activity change, % at 57.5 µM | 4.7% of 360,000 active | AID 743279 | THP-1 LPS/ATP IL-1B secretion, AlphaLISA, 16 h; active compounds read low; in the data active = activity change below about -50%; inconclusive = mostly about -30% to -49%
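Secreted IL-1B measured by AlphaLISA bead assay after 16 h compound exposure of THP-1 cells; compounds (final up to 57.5 uM) added 1 h before LPS (250 ng/mL) and ATP (1.25 mM) stimulation; lower signal means less secretion.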
HT1080NT lethal: kills 2HG-producing HT-1080-NT fibrosarcoma cells; Potency, µM (highest dose often 46.1 µM), for inactives: at the highest dose activity, negative = less viability, hits mostly cytotoxic; 1.6% of 360,000 active; AID 686970; HT-1080-NT fibrosarcoma viability, CellTiter-Glo ATP luminescence, 48 h;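 note: NT is the 2HG producing partner of a matched IDH1 knockdown line; potency is the fitted concentration of half-maximal effect; 0% = DMSO-treated cells and -100% = media-only wells without cells; nearly all actives have a fitted effect of over 55% in size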
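HT-1080-NT; 750 cells/well; 5% FBS RPMI; 48 h compound, 37 degrees C; CellTiter-Glo luminescence; curve fitting and curve-class assignment.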
TDP1 cell noCPT: qHTS for Inhibitors of human tyrosyl-DNA phosphodiesterase 1 (TDP1): qHTS in cells in absence of CPT | DT40 Tdp1-/- hTDP1 cells, no CPT, ATP luminescence, 48 h | Potency, µM (highest dose often 46.2 µM), for inactives: at the top dose activity change, negative = growth inhibition, usual class: inhibitors | 15% of 420,000 active; note: potency is the fitted concentration of half-maximal effect; nearly all actives have a fitted effect of over 55% in size
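Camptothecin absent (DMSO only). Human TDP1-complemented DT40 knockout cells, 400 cells/well, 37 °C for minimum 48 hr; ATP measured via CellTiter-Glo, 30 min dark incubation, luminescence.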
HT1080 IDH1KD tx: toxicity to HT-1080 IDH1 knockdown cells (counter line) | Potency, µM (titrated, usually from 46.1 µM), for the others: top-dose activity, negative = toxicity, most hits filed as cytotoxic | AID 686971 | 2% of 360,000 active | HT-1080 IDH1 knockdown viability, ATP luminescence, 48 h;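 note: potency is the fitted concentration of half-maximal effect; 0% = DMSO wells and -100% = cell-free medium wells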
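After a 2 h attachment period, IDH1KD HT-1080 cells took pin-transferred compound for 48 h at 37 °C; ATP-based luminescence after 10 min room-temperature reagent incubation reported viability.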
* marks the source's active call; other numbers are inactive results; ? = inconclusive; . = not tested or not shown. Unless noted, calls come from the whole dose curve; as a rule, active = well fitted curve in the direction sought with a large enough effect; inconclusive = small, poorly fitted or top-dose-only effect, or another doubt; inactive = no such curve, though single readings can be large; an effect the other way counts as inactive or inconclusive. Unless noted, % is set by controls: 0 for no effect and ±100 for the full control effect.

SMILES	DT40 TDP1 CPT	IL1B secr inh	HT1080NT lethal	TDP1 cell noCPT	HT1080 IDH1KD tx
Cc1ccc[n+](CC(=O)Nc2ccc(N(C)C)cc2)c1	-10%	6	-2%	-5%	1%
COC(=O)C1(C(=O)OC)C[C@H](/C=C/c2ccccc2)N(Cc2ccccc2OC)[C@@H]1c1ccccc1	?	0	-7%	15µM*	-7%
CCN(CC)CC(=O)c1c[nH]c2ccccc12	-19%	35	3%	-18%	5%
CC1CCN(C(C(=O)O)c2ccccc2)CC1 (stereo not given)	?	13	20%	-8%	13%
Cc1ccc(CCN2CC(C(=O)NCCCN3CCCCC3)CC2=O)cc1 (stereo not given)	2%	-1	1%	13%	-4%
O=C(NCCc1ccc(Cl)cc1)c1ccc(Cn2c(=O)c3cccn3c3cccnc32)cc1	?	.	.	15µM*	.
CN(CC(=O)Nc1ccc(F)cc1[N+](=O)[O-])Cc1ccccc1	10%	-11	0%	-15%	1%
Cc1ccc2c(c1)N(C(=O)CCC(=O)NC1CCCCCC1)CC(C)O2 (stereo not given)	?	-19	1%	?	2%
O=[N+]([O-])c1ccc(NN=CC2CCCCCC2)c([N+](=O)[O-])c1	15µM*	20	15%	13µM*	17%
O=C(CSc1ccccc1F)NCC(c1ccco1)N1CCCCC1 (stereo not given)	?	13	10%	?	3%
CC1=C(C(=O)OC(C)C)C(c2cccc([N+](=O)[O-])c2)n2c(cc(=O)[nH]c2=S)N1 (stereo not given)	-24%	19	-1%	-18%	26%
COc1ccc(N2C(=O)CCC(C(=O)NCCCN3CCC(C)CC3)C2c2ccc(OC)c(OC)c2)cc1 (stereo not given)	-12%	-4	0%	-1%	12%
COc1ccc(-c2noc(N3CCC(C(=O)Nc4ccc(OC)c(OC)c4)CC3)n2)cc1	-2%	7	0%	-13%	-6%
CCOC(=O)c1c(C)[nH]c(C(=O)OC(C)C(=O)Nc2ccccc2OC)c1C (stereo not given)	16µM*	-2	-29%	?	?
C(=N\Nc1nc2ccccc2[nH]1)/c1ccccc1	?	-95*	-1%	?	6%
CO[C@H]1CN(C)C(=O)c2ccc(NC(=O)C3CCC3)cc2OC[C@H](C)N(Cc2ccccn2)C[C@@H]1C	11%	31	18%	-18%	20%
CN(CC(=O)Nc1cccc(Cl)c1)S(=O)(=O)c1ccc2c(c1)n(C)c(=O)c(=O)n2C	-4%	13	-6%	-4%	-1%
CCCc1cc(=O)oc2cc(OCC(=O)NCCCN3CCOCC3)c(Cl)cc12	?	-9	-9%	?	-1%
CN(C)c1ccc(-c2nc(-c3cccs3)c(-c3cccs3)[nH]2)cc1	10µM*	.	.	9.2µM*	.
O=c1[nH]c(-c2cccnc2)nc2sc(-c3ccccc3)cc12	0.52µM*	16	?	0.52µM*	4.6µM*
CCOC(=O)N1CCC(NC(=O)c2cnn(-c3ccc(C)cc3)c2-n2cccc2)CC1	?	.	.	26µM*	.
COc1cccc(NC(=O)CSc2ccc(-c3sc(C)nc3C)nn2)c1	15µM*	-20	-11%	15µM*	-15%
O=C(C1CCN(S(=O)(=O)c2cccc3nsnc23)CC1)N1CCc2ccccc2C1	?	-63*	-4%	?	-4%
Cc1ccc(C)c(N2CCN(CCCNC(=O)Cn3cccc3C(=O)c3ccccc3C)CC2)c1	2.6µM*	-114*	23µM*	2.6µM*	23µM*
O=C(NCc1ccc(Cl)cc1)C1CCCN(C(=O)c2ccc(Cl)cc2)C1 (stereo not given)	?	-4	2%	?	28%
SMILES	DT40 TDP1 CPT	IL1B secr inh	HT1080NT lethal	TDP1 cell noCPT	HT1080 IDH1KD tx
COc1ccc2[nH]cc(CCNc3ccnc(-c4ccccc4Cl)n3)c2c1	?	.	.	12µM*	.
COCCNc1nc(Oc2cccc3ccccc23)c2sccc2n1	12µM*	14	?	16µM*	?
Cc1ccc(-c2nnn(CC(=O)N(c3cccc(F)c3)C(C(=O)NC(C)(C)C)c3ccco3)n2)o1 (stereo not given)	-29%	-3	?	-28%	?
COc1ccc(/C=C2\N=C(C(C)(C)C)OC2=O)c(OC)c1	7.3µM*	31	-1%	8.2µM*	0%
Cc1ccc(S(=O)(=O)N2CCC(=O)N([C@H](COCc3ccc(C(F)(F)F)cc3)C(C)C)CC2)cc1	?	.	-15%	?	-29%
O=C(NCCS(=O)(=O)N1CCN(c2ccccc2)CC1)c1cccc(F)c1	-2%	2	0%	?	-4%
CC(=O)N1c2ccc(S(=O)(=O)NCCC(=O)Nc3ccc(C)cc3Br)cc2CC1C (stereo not given)	12µM*	.	.	9.2µM*	.
CCOC(=O)c1cc(-c2ccc(OC)cc2)n(CCC(=O)NCc2ccc(OC)cc2)c1C	?	.	.	18µM*	.
O=C(Nc1ccccc1C(F)(F)F)N1CCC2(CC1)Oc1ccccc1C(=O)N2Cc1ccccc1F	?	.	.	16µM*	.
CCN(CC)Cc1ccc(NC(=O)c2sc3cc(Cl)ccc3c2Cl)cc1	?	.	7.3µM*	16µM*	23µM*
COC(=O)Nc1cc(C)nc2ccccc12	-16%	15	-6%	-21%	-2%
CCOc1ccc(NC(=O)CN(C)C(=O)c2c(-c3ccccc3Cl)noc2C)cc1OCC	?	-8	-3%	?	-1%
CCC(=O)N1CCc2cc(S(=O)(=O)NCCC(=O)Nc3cc(C)ccc3OC)ccc21	-9%	.	.	-19%	.
CCOc1ccc(CCNC(=O)COc2cc(=O)n(C)c3ccccc23)cc1OCC	0%	-9	2%	-23%	0%
CC1=C(C(N)=O)C(c2ccc(Cl)c(Cl)c2)n2ncnc2N1 (stereo not given)	15%	-5	-4%	0%	2%
COc1ccccc1NC(=O)CSc1nc2c(oc3ccccc32)c(=O)n1C	?	3	1%	?	6%
Nc1ccc(/C=C/c2ccc3cccnc3c2)cc1	?	.	.	16µM*	.
CCC(C)NC(C(=O)Nc1ccc(Cl)c([N+](=O)[O-])c1)c1ccccc1 (stereo not given)	?	-18	-6%	16µM*	2%
CCc1cc(/C(Cc2ccccn2)=N\O)c(O)cc1O	?	-6	?	-29%	13µM*
COc1cccc(C(=O)Nc2ccc(-n3nncc3C(C)(C)C)cc2)c1	?	15	6%	21µM*	-15%
COc1ccc(C2=Nc3ccc(F)cc3NC(c3cccc(C(F)(F)F)c3)=N2)cc1	23µM*	.	.	?	.
